Reference: PubChem BioAssay (EPA / NIEHS)
Calls of active or inactive are those of the source. The calls were made as follows: active = hit-call score of the fitted dose curve at least 0.9, where 1 is the maximum; inactive = score below 0.9.

What follows are compounds tested on Apoptosis regulator Bcl-2 (Homo sapiens) (UniProt P10415) (assay: LTEA_HepaRG_BCL2: Life Technologies and Expression Analysis (LTEA) Assay for Bcl-2 gene using HepaRG (AID 2283475;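 also: BCL2 transcript by TaqMan qRT-PCR normalised to ACTB GAPDH and POLR2A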)). Conditions: mRNA level, 48 h; actives raise or lower the signal.
Chain of Apoptosis regulator Bcl-2 (Homo sapiens) (P10415 whole entry, looked up): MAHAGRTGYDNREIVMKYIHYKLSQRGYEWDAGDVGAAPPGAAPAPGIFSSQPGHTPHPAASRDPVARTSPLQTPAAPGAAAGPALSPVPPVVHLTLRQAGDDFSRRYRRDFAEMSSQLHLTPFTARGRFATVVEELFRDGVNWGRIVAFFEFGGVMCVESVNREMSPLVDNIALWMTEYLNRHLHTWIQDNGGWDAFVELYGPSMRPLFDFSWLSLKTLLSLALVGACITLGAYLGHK
Description: LTEA_HepaRG is a cell based, multiplexed-readout assay that uses HepaRG, a human liver cell line, with measurements taken at 48 hours after chemical dosing on a 96-well plate.LTEA_HepaRG_BCL2 is one of 102 assay component(s) measured in the LTEA HepaRG cell culture assay. It is a marker of Cell proliferation, survival, death.Data from the assay component LTEA_HepaRG_BCL2 was analyzed into 1 endpoint. This assay endpoint, LTEA_HepaRG_BCL2, was analyzed with bidirectional fitting relative to DMSO as the negative control and baseline of activity. Using a type of inducible reporter, measures of mRNA induction for gain or loss-of-signal activity can be used to understand regulation of transcription factor activity. To generalize the intended target to other relatable targets, this assay endpoint is annotated to the cell cycle intended target family, where the subfamily is Cell proliferation, survival, death.
A total of 1060 chemcials from the ToxCast library were tested in eight-point concentration-response experiments. Cell culture and cytotoxicity assays were conducted at Thermo Fisher Scientific's Custom Services facility (Madison, WI). A single lot of human HepaRG cells (Thermo Fisher Scientific, Frederick, MD) was used for the cell culture experiments. 96-well format collagen type I coated plates of human HepaRG cells were prepared using established methods. Briefly, cryopreserved HepaRG cells were thawed, plated at a density of approximately 100,000 cells/well in HepaRG Thaw, Plate, and General Purpose media (HPRG770, Thermo Fisher Scientific), and incubated for 48 hours. 0.5% DMSO was selected as vehicle control to balance the requisite need of DMSO in HepaRG cultures to maintain differentiation (for example, baseline metabolism, proportions of hepatocytes vs. cholangiocytes), while enabling further hepatic receptor pathway activation (for example, PXR and CAR) in response to chemical exposure. 48 hours after plating, the culture medium was replaced with HepaRG Serum-Free Incudtion Media. Cells were exposed to each test chemical in duplicate and maintained in CO2 incubators for another 48 hours. Chemical plates were thawed to room temperature and 200x concentrations of treatment groups were prepared. 8-point conentration-reponse curves were made with the highest exposure at 100 uM, followed by half-log dilutions, all in 0.5% DMSO. Each test plate contained variouse controls, induction positive controls (1mM phenobarbital), cytotoxicity positive controls ([…] aflatoxin B1), vehicle controls (0.5% DMSO), and total lysis controls (0.5% DMSO). Cell morphology images were taken using an Essen IncuCyte FLR automated microscope, with six 96-well plates imaged in about 24 minutes. Images were captured and exported and JPEG files. Spent culture media was transfered to black-well plates for the LDH assay, and remaining media was sorted at -80 C for later use. Cells were treated with RLT buffer and frozen until shipped for gene expression analysis. Total RNA was isolated from the cell suspension in 75 uL of Buffer RLT (Qiagen, Germantown, MD 20874) by Quintiles/Expression Analysis (Durham, NC) using a custom isolation procedure. Total RNA from each plate well was transferred to a preamplification plate. Fluidigm's 96.96 Dynamic ArrayTM (Fluidigm, Amsterdam, the Netherlands) technology was used for gene expression analyses by quantitative reverse transcription polymerase chain reaction (qRT-PCR, performed by Quintiles/Expression Analysis, Durham, NC)89. Standard TaqManTM Assays (Applied Biosystems/ThermoFisher Scientific, Foster City, CA) were used to assess the expression of 93 genes selected based on their selectivity and sensitivity to important hepatic receptors known to be modulated by environmental chemicals; importance in human hepatocyte functionality; and hepatotoxicity. […]

Row | Structure (SMILES) | outcome | AC50
1 | CCCCN(CCCC)N=O | inactive | 
2 | CCN(CC)c1ccccc1 | inactive | 
3 | Cc1cccc(N)c1 | inactive | 
4 | OCC1CO1 (stereo not given) | inactive | 
5 | COCCOCCO | inactive | 
6 | O=P(Oc1ccccc1)(Oc1ccccc1)Oc1ccccc1 |  | 80.4 µM (active)
7 | O=C(O)C(Cl)Cl | inactive | 
8 | CCOS(=O)(=O)OCC | inactive | 
9 | c1cc2c3c(cccc3c1)CC2 | inactive | 
10 | O=C(O)C1C(C(=O)O)C2(Cl)C(Cl)=C(Cl)C1(Cl)C2(Cl)Cl (stereo not given) | inactive | 
11 | Nc1ccc(Cl)cc1 | inactive | 
12 | c1ccc(OP(Oc2ccccc2)Oc2ccccc2)cc1 | inactive | 
13 | ClC(Cl)c1ccccc1 | inactive | 
14 | CCOC(=O)c1ccccc1C(=O)OCC | inactive | 
15 | CCC(C)(C)c1ccc(O)cc1 | inactive | 
16 | CCCCc1ccccc1 | inactive | 
17 | CN(C)C(=O)Cl | inactive | 
18 | CC(Cl)(Cl)C(=O)O | inactive | 
19 | CSC(C)(C)C=NO | inactive | 
20 | Cc1ccc(O)cc1C | inactive | 

Row | Structure (SMILES) | outcome | AC50
21 | Nc1cc2c3c(c1)C(c1ccccc1)=N[C@@H](NC(=O)c1cccnc1)C(=O)N3CC2 | inactive | 
22 | CCC1(c2ccccc2)C(=O)N=C(O)NC1=O (stereo not given) | inactive | 
23 | CCCCCCCc1ccc(O)cc1 | inactive | 
24 | Cc1ccc(N)cc1N | inactive | 
25 | O=P1(N(CCCl)CCCl)NCCCO1 (stereo not given) | inactive | 
26 | O=[N+]([O-])c1ccccc1 | inactive | 
27 | c1ccc2c(c1)Nc1ccccc1S2 | inactive | 
28 | Cc1ccc([N+](=O)[O-])cc1C | inactive | 
29 | ClC1=C(Cl)C2(Cl)C3C(Cl)C(Cl)CC3C1(Cl)C2(Cl)Cl (stereo not given) | inactive | 
30 | CCNc1nc(Cl)nc(NC(C)(C)C)n1 | inactive | 
31 | O=[N+]([O-])c1ccc(Cl)c(Cl)c1 | inactive | 
32 | CC(C)(C)OOC(C)(C)C | inactive | 
33 | CCOc1ccc(C(C)(C)COCc2cccc(Oc3ccccc3)c2)cc1 | inactive | 
34 | CCOP(=S)(OCC)SCSCC | inactive | 
35 | CC(C)(C)c1ccc(O)cc1 | inactive | 
36 | CCCCN(CCCC)SN(C)C(=O)Oc1cccc2c1OC(C)(C)C2 | inactive | 
37 | CCOP(=S)(Oc1ccc([N+](=O)[O-])cc1)c1ccccc1 (stereo not given) | inactive | 
38 | [N-]=[N+]=[N-] |  | 76.8 µM (active)
39 | ClC(Cl)(Cl)c1ccccc1 | inactive | 
40 | CCCN(CCC)c1c([N+](=O)[O-])cc(C(C)C)cc1[N+](=O)[O-] | inactive | 
